# Compounds without any hit were thinned out: in the full panel of roughly 83,000, 20% have a hit.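 48-hour exposure, single concentration, 96-well plates; percent growth endpoint where 0 means no net growth. Active: below 10.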 A number with no mark means an inactive call. The source made the active and inactive calls.
# What was measured:
# Assay in all cases: NCI-60 one-dose screen, 48 h (100 = growth as untreated, 0 = no growth, -100 = all killed)
# Conditions in all cases: 10 µM unless noted
# HT29 colon = system: HT29 colon
# SNB-75 CNS = system: SNB-75 CNS
# SNB-19 CNS = system: SNB-19 CNS
# U251 CNS = system: U251 CNS
# PC-3 prostate = system: PC-3 prostate
# SK-MEL-5 melanoma = system: SK-MEL-5 melanoma
# UACC-62 melanoma = system: UACC-62 melanoma
# LOX IMVI melanoma = system: LOX IMVI melanoma
# SK-MEL-28 melanoma = system: SK-MEL-28 melanoma
# SN12C renal = system: SN12C renal
# UO-31 renal = system: UO-31 renal
# TK-10 renal = system: TK-10 renal
# ACHN renal = system: ACHN renal
# CAKI-1 renal = system: CAKI-1 renal
# A498 renal = system: A498 renal
# CCRF-CEM leukemia = system: CCRF-CEM leukemia
# MOLT-4 leukemia = system: MOLT-4 leukemia
# SR leukemia = system: SR leukemia
# SK-MEL-2 melanoma = system: SK-MEL-2 melanoma
# EKVX NSCLC = system: EKVX NSCLC
SMILES,growth (HT29 colon),growth (SNB-75 CNS),growth (SNB-19 CNS),growth (U251 CNS),growth (PC-3 prostate),growth (SK-MEL-5 melanoma),growth (UACC-62 melanoma),growth (LOX IMVI melanoma),growth (SK-MEL-28 melanoma),growth (SN12C renal),growth (UO-31 renal),growth (TK-10 renal),growth (ACHN renal),growth (CAKI-1 renal),growth (A498 renal),growth (CCRF-CEM leukemia),growth (MOLT-4 leukemia),growth (SR leukemia),growth (SK-MEL-2 melanoma),growth (EKVX NSCLC)
O=C(Nc1cccc(-n2cc(-c3ccncc3)c(-c3ccc(O)c(Cl)c3)n2)c1)Nc1ccc(Cl)c(C(F)(F)F)c1,21.6%,-12% (active),33.1%,-64.4% (active),-22.6% (active),-35.9% (active),-38.9% (active),0.0501% (active),-12.8% (active),9.97% (active),-18.9% (active),-15% (active),10.7%,-30.9% (active),37.6%,1.32% (active),-20.6% (active),3.22% (active),,
CCOC(=O)c1ccccc1OC(=O)NNc1ccccc1,109%,78.9%,90.7%,83.2%,34.9%,57.2%,21.5%,73.5%,,66.4%,29.3%,72.9%,51.9%,25.5%,100%,24.6%,17.9%,27.6%,33.2%,92.8%
COC(=O)c1ccc2c(c1)nc(-c1ccc(O)c(OC)c1)n2-c1cc(C(C)(C)C)[nH]n1,96.3%,111%,101%,93.3%,65.8%,83.6%,88.3%,96.8%,118%,97.7%,50.9%,116%,108%,,90.5%,93.1%,81.2%,,92.3%,
CN(C(=O)c1ccccc1)N(C)C(=O)c1ccccc1,93.4%,105%,101%,108%,91.6%,108%,102%,106%,110%,105%,93.2%,105%,106%,,,,88.6%,92.8%,106%,
C=C(C)[C@@H]1C/C=C(/C=O)CC[C@@H]2O[C@@]2(C)CC/C=C(\C)CC1,127%,87.1%,110%,104%,63.3%,101%,92.3%,93.3%,118%,116%,122%,114%,100%,8.5% (active),124%,137%,133%,125%,,69.8%
O=C(Nc1ccncc1)C(=O)c1cn(S(=O)(=O)c2cccc(F)c2)c2ccccc12,1.12% (active),29.6%,76.5%,22.2%,47%,28.7%,37.1%,45.2%,,49.1%,56.7%,84.1%,55.9%,33.5%,,38.7%,35%,16.5%,-7.51% (active),35.4%
COc1ccc2c(c1)/C(=C\c1c[nH]c3ccc(F)cc13)C(=O)N2,86.1%,86.7%,93.9%,83.4%,84%,97%,90.7%,74.3%,105%,82.2%,57.8%,96.2%,52.7%,56.7%,68.9%,78.9%,50.6%,46.4%,,64.8%
CN(C)c1nc(N)nc(Cn2c(-c3nonc3N)nc3ccccc32)n1,72.9%,56.4%,91.8%,90.1%,82.6%,86.9%,73%,76.6%,82%,95.3%,65.2%,,88.3%,77.9%,82.5%,78.9%,90.8%,,90.5%,
COc1ccc(-c2noc(N)c2-c2cc(OC)c3c(c2)OCO3)cc1,7.22% (active),3.98% (active),53.5%,10.7%,31.1%,21.2%,44.1%,29.7%,51.8%,35.8%,52.2%,39%,40.8%,32.7%,,5.26% (active),18.4%,-25.8% (active),-1.35% (active),
CNc1ccc(CSc2ccc(Cl)cc2)cc1,109%,95.4%,89.5%,97.4%,72.9%,97.9%,83%,103%,112%,92.2%,58.3%,126%,106%,-3.51% (active),87%,33.3%,61.5%,55.8%,,104%
COc1ccc2[nH]cc(/C=C3/C(=O)Nc4ccc(Cl)cc43)c2c1,17.5%,-1.24% (active),70.7%,38%,64.6%,55.2%,51.8%,17.7%,81.1%,76.6%,65.7%,22.2%,18.2%,26.6%,67.7%,44.3%,39.9%,2.51% (active),,46.2%
CC(C)(C)c1ccc(S(=O)(=O)O)s1,106%,92.4%,95.5%,105%,52.7%,109%,93.8%,102%,112%,97.7%,40.1%,110%,96.3%,-3.29% (active),95.4%,102%,76.1%,73.1%,,92.7%
CCN(CC)c1ccc(C(O)C2=CC(=O)c3ccccc3C2=O)cc1 (centres undefined),9.6% (active),24.9%,15.3%,-80.9% (active),-2.59% (active),-38% (active),-45.3% (active),-51.8% (active),-23.1% (active),-28.1% (active),22.7%,-31.4% (active),-58.8% (active),,6.3% (active),,7.92% (active),-5.59% (active),-27.9% (active),
CCOC(Cc1c(N)[nH]c(=S)[nH]c1=O)OCC,99.2%,96.7%,106%,103%,95.3%,95.5%,104%,95.3%,102%,110%,86%,108%,94.9%,,104%,,88%,90.8%,124%,
Fc1ccc(-c2nnc(-c3c(-c4ccc(F)cc4)nc4ncccn34)o2)cc1,93.2%,102%,107%,107%,104%,95.4%,100%,96.4%,101%,104%,77.8%,111%,97.8%,100%,69.8%,96.7%,83.4%,90.8%,,108%
Cc1c(C(N)=O)sc2ncn(CC(=O)Nc3ccc(Cl)cc3)c(=O)c12,126%,101%,103%,102%,97%,107%,99.2%,96.8%,145%,112%,160%,128%,108%,40.6%,126%,121%,112%,85%,,104%
NNC(=O)NO,96%,85.9%,108%,104%,101%,105%,106%,97.7%,107%,106%,69.8%,94%,105%,106%,114%,95.8%,91.6%,95.8%,91.1%,

# Reference: PubChem BioAssay (NCI)
